# Screening data (PubChem BioAssay)
# PLK1 PBD block = PLK1 (human) polo-box domain binding inhibition | P53350 | Plk1 PBD binding of FITC phosphopeptide, fluorescence polarization | Potency, µM, without a hit: max response, negative = inhibition, hits mostly inhibitors | 360,000 tested, 2.8% active | AID 720504; also: series mostly up to about 57 µM; % is scaled to controls: 0 for no effect and ±100 for the full control effect; nearly all actives have a fitted effect of over 65% in size
# G9a inh = blocks human histone lysine methyltransferase G9a; G9a H3K9 monomethylation, AlphaScreen, 2 h; AID 504332; Potency, µM (titrated, usually from 102 µM), for inactives: at the top dose activity, negative = inhibition, hits mostly inhibitors; Q96KQ7; 350,000 tested, 8.8% active; also: % is scaled to controls: 0 for no effect and ±100 for the full control effect; nearly all actives have a fitted effect of over 75% in size
# Target sequence (Q96KQ7 913-1193 limits assumed): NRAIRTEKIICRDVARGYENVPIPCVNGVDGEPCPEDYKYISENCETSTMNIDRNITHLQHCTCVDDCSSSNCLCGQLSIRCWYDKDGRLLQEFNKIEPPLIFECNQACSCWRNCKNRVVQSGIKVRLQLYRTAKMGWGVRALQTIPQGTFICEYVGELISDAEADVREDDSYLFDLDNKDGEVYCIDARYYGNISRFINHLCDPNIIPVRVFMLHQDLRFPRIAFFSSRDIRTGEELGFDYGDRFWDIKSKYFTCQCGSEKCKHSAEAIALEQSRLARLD
#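 Methyltransferase reactions run at room temperature for 2 h (20 nM enzyme, 500 nM biotin-H3K9 peptide, 20 uM SAM) after a 15 min compound preincubation; product detected by AlphaScreen beads and anti-H3K9me1 antibody.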
# ALOX12 inh = blocks human arachidonate 12S-lipoxygenase. purified 12hLO, xylenol orange hydroperoxide absorbance. 580,000 tested, 1.1% active. Potency, µM (doses to about 108 µM), for the others: at the highest dose activity change, negative = inhibition, hits mostly inhibitors; also: % is scaled to controls: 0 for no effect and ±100 for the full control effect
#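 Purified human 12hLO at 150 nM in 25 mM Hepes, 0.01% Triton X-100, pH 7.0, preincubated 15 min at room temperature with compound. Reaction started with 40 uM arachidonic acid, 30 min at room temperature. Hydroperoxide measured by Fe-xylenol orange, 573/405 nm absorbance ratio.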
# JMJD2A Tudor = JMJD2A Tudor domain (human) inhibition | O75164 | AlphaScreen JMJD2A-Tudor / H3K4me3 peptide binding | Potency, µM (highest dose often 114 µM), for the others: at the top dose activity change, negative = inhibition, hits mostly inhibitors | 390,000 tested, 4.4% active; also: % is scaled to controls: 0 for no effect and ±100 for the full control effect; nearly all actives have a fitted effect of over 50% in size
# BAZ2B block = inhibitors of human BAZ2B bromodomain; AlphaScreen BAZ2B-H3K14Ac peptide displacement; Potency, µM (doses to about 114 µM), for inactives: top-dose activity change, negative = inhibition, most hits filed as inhibitors; Q9UIF8; AID 504333; 360,000 tested, 4.4% active; also: % is scaled to controls: 0 for no effect and ±100 for the full control effect; nearly all actives have a fitted effect of over 60% in size
#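 Protein-peptide AlphaScreen: BAZ2B 50 nM, b-H3K14Ac 50 nM, 1x PBS pH 7.4 + 0.01% Tween-20. Preincubation 30 min RT; cpd 30 min RT (top 110 uM); beads 20 min RT, light-protected.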
# HP1b chromo inh = blocks HP1-beta chromodomain binding to methylated histone tails. Potency, µM (highest dose often 114 µM), for the others: at the highest dose activity change, negative = inhibition, most hits filed as inhibitors. AID 540317. 390,000 tested, 0.56% active. AlphaScreen HP1-beta / biotin-H3K9me3 peptide binding. P83916; also: nearly all actives have a fitted effect of over 70% in size
# Target sequence (P83916 whole entry, looked up): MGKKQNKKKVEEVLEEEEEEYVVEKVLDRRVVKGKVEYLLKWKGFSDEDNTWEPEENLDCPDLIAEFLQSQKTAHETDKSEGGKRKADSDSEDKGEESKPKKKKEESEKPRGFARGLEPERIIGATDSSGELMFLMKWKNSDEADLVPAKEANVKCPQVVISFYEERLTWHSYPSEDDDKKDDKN
#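 HP1-beta protein (50 nM final) preincubated 30 min at room temperature with biotinylated H3(1-18)K9me3 peptide (50 nM) in PBS pH 7.4, 0.01% Tween-20, then compound added for 30 min. AlphaScreen streptavidin donor/nickel chelate acceptor beads (10 ug/mL final), 30 min dark, luminescence read.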
# * marks the source's active call; other numbers are inactive results; u = inconclusive; x = no result given; ! = a repeat was not active; [ ] = remark or other dose. Hits are enriched below; roughly 9% of the tested compounds scored in any of these assays. Calls follow the shape of the dose curve; as a rule, active = well fitted curve in the direction sought with a large enough effect; inconclusive = small, poorly fitted or top-dose-only effect, or another doubt; inactive = no such curve, though single readings can be large; an effect the other way counts as inactive or inconclusive. Potency is read from the fitted curve at half-maximal effect.
SMILES,PLK1 PBD block,G9a inh,ALOX12 inh,JMJD2A Tudor,BAZ2B block,HP1b chromo inh
Nc1nc(CSCCO)nc(Nc2ccccc2)n1,27µM*,4%[59 µM],12%,4%[11.4 µM],-1%,-23%
CCOc1ccc(NC(=O)c2sc3nc4c(cc3c2N)CCCCCC4)cc1,x,4%[59 µM],u,1%,-2%,31%
O=C(O)CCCC(=O)Nc1ccc(-c2nc3ccccc3o2)cc1,x,x,1%,x,x,x
CS(=O)(=O)Nc1ccccc1C(=O)NCc1ccco1,0%,13µM*,-10%,-2%,-2%,48%
CN(C)CCNC(=O)c1nc2nc(-c3ccccc3)c(-c3cccc(Cl)c3)cc2n1C,x,x,3%[176 µM],x,x,x
O=C(c1ccc2c(c1)OCCO2)N1CCN(Cc2c(F)cccc2Cl)CC1,4%,-10%[12.7 µM],23%,-2%,2%,32%
O=C(N/N=C/c1ccccn1)C1CC1,-1%,3.5µM*,-16%,1.3µM*,u,10%
Cc1cc(OC(=O)c2ccc3ccccc3c2)c([N+](=O)[O-])c(=O)[nH]1,-17%,45µM*,-5%,-29%,-22%,30%
COc1ccccc1Cc1nnc(NC(=O)C2CCN(C(=O)c3ccco3)CC2)s1,27µM*,10µM*,u,-11%,-20%,u
COc1ccc(-c2ccc(C#N)c(SCC(=O)NCCc3ccccc3)n2)cc1,x,x,0%,x,x,x
O=[N+]([O-])c1cc(C(F)(F)F)cc([N+](=O)[O-])c1NCCCNc1ccc([N+](=O)[O-])c2cccnc12,-3%,3.5µM*,-9%,u,-37%,-38%
NS(=O)(=O)c1ccc(CCNC(=O)CNC(=O)c2ccc(F)cc2)cc1,9%,2%,23%,-14%,6%,-19%
Clc1ccc(Cl)c(OCCCCN2CCCCC2)c1,-1%,8.9µM*,u,32µM*,u,u
O=C(c1ccccc1)c1coc2ccc(O)c(CN3CCOCC3)c12,21µM*,27%[59 µM],0%,-2%[11.4 µM],-3%,-10%
CC(C)NC(=O)c1ccc([N+](=O)[O-])cc1,x,x,4%,x,x,x
CCOc1ccc(S(=O)(=O)N2CCCCC2)cc1NC(=O)Cc1cccs1,-11%,16µM*,-20%,-17%,2%,10%
O=S(=O)(c1ccc(F)cc1)N1CCC(Oc2cccc(C(F)(F)F)c2)CC1,x,38%[59 µM],u,23%,15%,67%
COc1ccc(C2Nc3ccccc3C(=O)N2Cc2cccc(Cl)c2)cc1COc1ccc(NC(C)=O)cc1 (configuration not stated),x,x,x,-31%,x,x
COc1ccc(S(=O)(=O)N(Cc2ccc(OC)c(OC)c2)Cc2ccco2)cc1,1%,50µM*,u,-12%,u,9%
COc1ccc(NS(=O)(=O)c2ccc(NC(=O)c3ccccn3)cc2)cc1,1%,-3%[12.7 µM],38%,-17%,6%,17%
CCc1ccc(/C=C/C(=O)c2ccc(S(=O)(=O)N(C)C)cc2)cc1,-9%,u,-1%,-14%,-10%,15%
Cn1c(-[n+]2c(-c3ccccc3)cc(-c3ccccc3)cc2-c2ccccc2)nc2c([N+](=O)[O-])cccc21,-3%,10µM*,u,-29%,-29%,10%
Cc1ccc(OCC(=O)Nc2cc(S(=O)(=O)N3CCCCC3)ccc2N2CCN(C)CC2)c(C)c1,1%,45µM*,-24%,u,u,-28%
N#Cc1cccc(NC(=O)CNc2cccc(S(=O)(=O)N3CCCC3)c2)c1,-5%,-33%,-12%,-22%,3%,62%
C=CCNC(=O)C(C)Sc1ccc(Cl)cc1 (configuration not stated),30µM*,-6%,-15%,-20%[11.4 µM],10%,-17%
SMILES,PLK1 PBD block,G9a inh,ALOX12 inh,JMJD2A Tudor,BAZ2B block,HP1b chromo inh
CC(/C=C/C(=O)NO)=C\[C@@H](C)C(=O)c1ccc(N(C)C)cc1,x,16µM*!,x,x,x,x
COc1ccc(NC(=O)C2CCN(C(=O)c3ccc(OC)cc3)CC2)cc1,6µM*,u,-3%,-24%[11.4 µM],25%,u
CN1CCN(c2nc(-c3cccs3)cs2)CC1,-6%,35µM*,-17%,u,u,-15%
O=C(CN1C(=O)S/C(=C\c2ccc(Cl)cc2)C1=O)NC1C=CS(=O)(=O)C1 (configuration not stated),19µM*,10%,-16%,20µM*,-13%[57.1 µM],0%
Cc1c(Cl)cccc1NC(=O)CSc1sc2c(O)cc(=O)[nH]c2c1C#N,-20%,u,u,-5%,-13%,8%
N#C/C(=C\c1ccc(-c2ccc(F)cc2)o1)C(=O)Nc1nc(-c2cccs2)cs1,-10%,-5%[59 µM],-19%,-16%,62%,30%
CC1(C)CC(=O)c2sc(NS(=O)(=O)Cc3ccccc3)nc2C1,24µM*,11µM*,u,-28%,4%,-13%
CC(C)Cn1c(N)c(C(=O)COC(=O)c2cc(-c3ccco3)nc3ccccc23)c(=O)n(C)c1=O,u,u,u,40µM*,79µM*,u
CCc1ccc(C(=O)OCC(=O)c2c[nH]c3ccccc23)cc1,x,x,2%,x,x,x
COc1ccc(N2CC(O)=C(c3n(C)c4ccccc4[n+]3C)C2=N)cc1,27µM*,-47%,5%,-13%[11.4 µM],10%,-1%
COc1cc(CN2CCCC(COc3ccccc3C(=O)N3CCCC3)C2)ccc1O (configuration not stated),x,x,6%,x,x,x
COc1ccccc1NS(=O)(=O)c1cc(N)ccc1N1CCCCC1,3µM*,4µM*,u,56µM*,u,-27%
O=C(C1CCCC1)N1CCOc2ccc(CN3CCc4ccccc4C3)cc2C1,x,x,147%,x,x,x
CC1=C(C(=O)OCc2ccccc2)C(c2ccc(Cl)cc2Cl)NC(=O)N1CCCC(=O)O (configuration not stated),-20%,56µM*,x,-21%,-39%,66%
Cc1ccc(Cl)c(OCCCCN2CCC(C)CC2)c1,2%,x,0%,0%,x,33%
CCOc1ccc(C(=O)CCNC(Cc2cnc[nH]2)C(=O)O)cc1 (configuration not stated),-12%,u,20%,u,18µM*,19%
CC(C)n1cnc2cc(NC(=O)c3ccco3)ccc21,-9%,-35%,-17%,-15%,6%,-3%
COC(=O)/C=C1/SC(=Nc2ccc(Cl)c(Cl)c2)NC1=O,-47%,2%,-24%,-31%,-8%,26%
Cc1ccc(NC(=O)C2C3CCCCC32)cc1[N+](=O)[O-] (configuration not stated),3%,x,3%,u,20µM*,-8%
COc1ccc(CNC(=O)CN2C(=O)C(c3ccccc3)Oc3cccnc32)cc1 (configuration not stated),-2%,-8%,24%,-18%,-4%,9%
CCC(=O)N1CCc2cc(S(=O)(=O)CCC(=O)Nc3cccc(F)c3)ccc21,u,22µM*,u,7%,9%,36%
